# Screening results (PubChem BioAssay)
# Shown are actives, neighbours in structure and some others; about 2.4% of the full set was active somewhere.
# TNF necrop inh: inhibitors of TNF-alpha triggered necroptosis, primary screen, cell-based, Jurkat FADD-/-, single concentration; Jurkat FADD-/- TNF necroptosis rescue, ATP luminescence, 24 h; 0 = TNF only, 100 = no-TNF cells; activation (protection from cell death), % at 10 µM; hit rate 0.068% among 220,000; AID 463075, 2010;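 active = activation, meaning protection from cell death, of at least 50% relative to plate controls; inactive = activation below 50%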;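 note: necroptosis triggered by 40 ng/mL TNF-alpha added together with compound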
# Mcl1 Bid PPI: Mcl-1/Bid binding inhibitors, primary screen, biochemical, TR-FRET, 1536-well | Induced myeloid leukemia cell differentiation protein Mcl-1 (Homo sapiens), Q07820 | hit rate 0.97% among 220,000 | TR-FRET Mcl-1/Bid-Dy647 peptide binding | inhibition, % at 21.7 µM;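 active = compounds that cut the binding signal by more than half at the single screening dose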;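 note: His-tagged Mcl-1 with europium anti-His antibody binding Bid BH3 peptide; 0% = Mcl-1 plus peptide wells and 100% = peptide-only wells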
# Target sequence (Q07820 whole entry, looked up): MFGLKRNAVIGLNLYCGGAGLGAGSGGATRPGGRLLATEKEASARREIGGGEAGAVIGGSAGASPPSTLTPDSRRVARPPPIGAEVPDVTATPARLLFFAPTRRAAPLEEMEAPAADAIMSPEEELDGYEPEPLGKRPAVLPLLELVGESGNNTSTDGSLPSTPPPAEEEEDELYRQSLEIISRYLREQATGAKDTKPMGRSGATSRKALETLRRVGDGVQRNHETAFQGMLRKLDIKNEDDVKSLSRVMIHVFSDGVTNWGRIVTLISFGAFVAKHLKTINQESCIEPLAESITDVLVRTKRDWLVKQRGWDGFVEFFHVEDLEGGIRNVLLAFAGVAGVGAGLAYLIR
# zVAD death inh: inhibitors of zVAD-triggered necroptosis, primary screen, L929 cells | L929 zVAD necroptosis rescue, ATP luminescence, 24 h; with zVAD 60 µM | viability rescue, % at 10 µM | hit rate 0.38% among 220,000;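 active = activation, scaled between plate controls, above about 75%, limit read from the data; inactive = activation under that limit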;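 note: 0% = zVAD with DMSO and 100% = DMSO alone without zVAD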
# MCL1-BIM inh: inhibitors of MCL1 binding to BIM-BH3, primary screen, biochemical, fluorescence polarization; Induced myeloid leukemia cell differentiation protein Mcl-1 (Homo sapiens), Q07820; GST-MCL1 / FITC-Bim-BH3 fluorescence polarization; inhibition, % at 10.9 µM; hit rate 0.68% among 320,000; AID 2057, 2009;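 active = inhibition above the mean inhibition of all tested compounds plus 3 SD, set per campaign, cut at about 40% in these data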;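 note: 0% = DMSO wells and 100% = unlabeled Bim-BH3 peptide control; higher means more loss of mP so more displacement of Bim peptide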
# Mcl1-Noxa inh: Mcl-1/Noxa binding inhibitors, primary screen, biochemical, TR-FRET, 1536-well | inhibition, % at 21.7 µM | Induced myeloid leukemia cell differentiation protein Mcl-1 (Homo sapiens), Q07820 | hit rate 1.5% among 220,000 | TR-FRET Mcl-1/Noxa peptide binding, 2 h;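 active = compounds that cut the protein-peptide binding signal by more than 50% relative to plate controls in a single-dose test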;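 note: His-tagged Mcl-1 with rhodamine Noxa BH3 peptide and terbium anti-His antibody; 0% = Mcl-1 plus Noxa peptide wells and 100% = peptide-only wells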
# Bim-Mcl-1: inhibitors of Bim peptide binding to Mcl-1, primary screen, biochemical, bead-based flow cytometry, multiplex; inhibition, % at 10 µM; Bim peptide-Mcl-1 binding; Induced myeloid leukemia cell differentiation protein Mcl-1 (Homo sapiens), Q07820; hit rate 0.1% among 190,000; in the data active = inhibition above about 40%;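 note: 0% = no compound tracer wells and 100% = peptide blocker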
# * hit, by the source's call; nt = no result given.
SMILES,TNF necrop inh,Mcl1 Bid PPI,zVAD death inh,MCL1-BIM inh,Mcl1-Noxa inh,Bim-Mcl-1
NS(=O)(=O)c1ccc(NS(=O)(=O)c2ccc(NC(=O)c3ccc(-c4ccccc4)cc3)cc2)cc1,-2,54*,0,6,27,1
CC1(C(=O)N2CCN(c3ccc([N+](=O)[O-])cc3)CC2)CC1(Cl)Cl (stereo not drawn),nt,nt,nt,4,nt,nt
CCOC(=O)c1c(C)[nH]c(C)c1S(=O)(=O)N1CCN(c2ccc([N+](=O)[O-])cc2)CC1,nt,nt,nt,6,nt,nt
Cc1nn(CC(=O)NCCCN2CCC(N3CCCCC3)CC2)c(=O)c2cc(-c3ccccc3)nn12,nt,nt,nt,0,nt,nt
CC(=O)C1=C(O)C(=O)N(c2ccc(Br)cn2)C1c1cccc([N+](=O)[O-])c1 (stereo not drawn),nt,nt,nt,2,nt,nt
CCn1c(SCC(=O)N2CCC(C)CC2)nc2c1c(=O)n(C)c(=O)n2C,nt,nt,nt,3,nt,nt
Cc1cccc(N=C2NC(=O)/C(=C/C=C/c3ccco3)S2)c1,0,31,2,-16,106*,-5
COc1cccc(CN2c3ccc(Br)cc3C(=O)CS2(=O)=O)c1,nt,nt,nt,12,nt,nt
c1ccc(-c2nccc(-c3ccc(-n4cnc5ccccc54)cc3)n2)cc1,1,55*,0,-9,-117,10
CC(=O)N1CCN(c2ccc(NC(=O)c3ccc4ccccc4c3)cc2)CC1,nt,nt,nt,-12,nt,nt
CC(C)(C)C#CCn1c(/C=[N+](\[O-])C2CCCCC2)nc2ccccc21,nt,nt,nt,3,nt,nt
COc1cccc(NC(=O)Cc2nnc(SCC(=O)NC3CCCC3)n2C)c1,nt,nt,nt,3,nt,nt
Cc1ccc(S(=O)(=O)Nc2ccc(N(C)C)cc2)cc1,1,-3,2,10,73*,0
CC(CNc1nc2ccc(Cl)cc2n2cnnc12)c1ccccc1 (stereo not drawn),nt,nt,nt,3,nt,nt
CN(C)C(=O)c1cn(N(C)c2ncc(C(F)(F)F)cc2Cl)c(=O)c2ccccc12,-3,61*,0,4,31,-3
OC(COCc1ccccc1)CN1CCCCC1 (stereo not drawn),nt,nt,nt,2,nt,nt
CC(=O)c1c(N=CN(C)C)nc(C)nc1-c1ccccc1,0,89*,0,3,11,0
C=CCn1c(O)c(N=NC(=O)CNC(=O)/C=C/c2ccco2)c2ccccc21,-2,-16,0,29,69*,-2
Cc1cc(CNC(=O)c2ccc3oc(C(C)C)nc3c2)nn1C,nt,nt,nt,4,nt,nt
COC(=O)c1cc(N=Nc2sc(N)nc2C)cc(C(=O)OC)c1,-2,-5,0,3,53*,nt
C=CCn1c(O)c(N=NC(=O)CNC(=O)/C=C/c2ccc(OC)cc2)c2ccccc21,2,96*,1,5,7,nt
Cc1cc(-c2nc(C)c(-c3nnc(SCC(=O)Nc4ccc(Cl)cc4)n3C)s2)no1,4,-10,0,0,-10,nt
CCOC(=O)C1=C(Cc2ccc(C)cc2)C(=O)c2ccccc2C1=O,-24,-16,0,37,67*,0
O=C(CN1C(=O)S/C(=C\c2ccc(Cl)cc2)C1=O)NNC(=O)c1ccccc1O,1,82*,2,33,65*,-6
CCN(CC)CC(=O)NC12CC3CC(CC(C3)C1)C2,1,63*,0,-4,37,0
SMILES,TNF necrop inh,Mcl1 Bid PPI,zVAD death inh,MCL1-BIM inh,Mcl1-Noxa inh,Bim-Mcl-1
O=C(c1ccco1)N(CCC(c1ccccc1)c1ccco1)Cc1ccco1 (stereo not drawn),-6,-9,0,12,62*,2
Cc1ccc(C(CCN(Cc2ccccc2)C(=O)c2ccco2)c2ccco2)cc1 (stereo not drawn),2,-70,-1,-9,36,0
COC(=O)/C=c1/sc2nc3ccccc3n2c1=O,-1,11,0,1,-20,-17
O=[N+]([O-])c1cccnc1Sc1ccc(F)cc1,nt,nt,nt,0,nt,nt
CCN(CC)c1ccc(NC(=O)COC(=O)CCC(=O)c2ccc(F)cc2)cc1,1,-68,0,21,70*,-5
CCOc1ccc(NC(=O)c2oc3ccccc3c2NC(=O)CC)cc1,1,78*,1,5,-11,0
COc1cc(C(=O)NCC(C)C)cc(OC)c1OC,0,-25,0,3,-7,0
CCN1/C(=C2/SC(=S)NC2=O)Sc2ccccc21,1,-8,0,-11,15,-1
COc1ccc(/C=C2\SC(=S)N(CCC(=O)NC3=NCCS3)C2=O)cc1OC,0,22,0,11,56*,0
CC(C)Cc1cc(-c2ccco2)c(C#N)c(N)n1,-2,-16,3,1,0,48*
CC(C)CC1NC(=O)c2ccccc2-n2c1nc1ccc(F)cc1c2=O (stereo not drawn),nt,nt,nt,6,nt,nt
COc1cccc(OC)c1C(=O)OCC(=O)NC1CCCCCC1,nt,nt,nt,-27,nt,nt
O=C(Nc1nc(-c2ccco2)c(-c2ccco2)s1)C1CC(=O)N(c2ccc3c(c2)OCCO3)C1 (stereo not drawn),1,19,4,12,75*,5
O=C(CCC(=O)N(CC(=O)NC1CCCC1)c1ccc(F)cc1)Nc1nccs1,nt,nt,nt,-7,nt,nt
CC(C)CC(=O)Nc1ccc(C(=O)CN2C(=O)NC3(CCOc4ccccc43)C2=O)cc1 (stereo not drawn),nt,nt,nt,-2,nt,nt
Cc1cc(NC(=O)CSc2nnnn2-c2ccc(C)c(Cl)c2)no1,nt,nt,nt,-1,nt,nt
Oc1ccc(/C=N/NC(=S)Nc2cccnc2)c(O)c1,-10,-87,1,17,-5,-9
C/C(Cl)=C/CN1C(=O)C2C3C=CC(C3)C2C1=O (stereo not drawn),68*,-11,4,12,-5,-7
CC1(c2ccccc2)CC(C)(C)N2C(=O)C3(C(C#N)=C(N)Oc4cc(O)ccc43)c3cccc1c32 (stereo not drawn),-1,61*,2,-5,1,0
Cc1c(Cl)ccc2sc(NC(=O)C3CC3)nc12,nt,nt,nt,13,nt,nt
Oc1[nH]c(=S)sc1/C=C1\C(c2ccccc2)=Nc2ccccc21,-1,-3,3,-73,81*,-6
